# HCV inhibitor: qHTS Assay for Inhibitors of Hepatitis C Virus (HCV). Huh7.5.1 HCVcc-Cre infection, luciferase reporter, 44 h. Potency, µM (titrated, usually from 41.8 µM), for inactives: at the highest dose activity change, negative = inhibition, actives largely listed as inhibitors. 340,000 compounds, 3.4% hits; active means well fitted inhibition curve with a large enough effect; inconclusive means small, poorly fitted or top-dose-only effect, or another doubt; inactive means no such curve, though single readings can be large or run the other way
#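 After 44 h co-culture of compound, cells and HCVcc-Cre (~0.5 moi), substrate is added for 15 min at room temperature and luciferase measured over 15 sec. Cells were seeded at 1,000/well and pre-cultured 4 h.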
# Vaccinia Venus: qHTS for Stage-Specific Inhibitors of Vaccinia Orthopoxvirus: Venus Reporter Primary qHTS; Vaccinia virus Venus reporter expression, fluorescence; 330,000 compounds, 0.46% hits; AID 720580, 2013; Potency, µM (highest dose often 36.5 µM), for inactives: at the top dose activity change, negative = inhibition, most hits filed as inhibitors; calls by dose curve; tested in A549 cells; further: nearly all actives have a fitted effect of over 30% in size
# Vaccinia mCherry: qHTS for Stage-Specific Inhibitors of Vaccinia Orthopoxvirus: mCherry Reporter Primary qHTS; AID 720579, 2013; 310,000 compounds, 0.63% hits; Vaccinia virus mCherry reporter infection, fluorescence; Potency, µM (top dose mostly 36.5 µM), inactives show at the top dose activity change, negative = inhibition, actives largely listed as inhibitors; calls by dose curve; tested in A549 cells; further: nearly all actives have a fitted effect of over 35% in size
# The depositor's hits bear a star; i = inactive; ? = inconclusive; . = no result shown. Compounds with a hit are over-represented: about 3.3% of the library has one in this group of screens. On the % scale 0 is the no-effect control and ±100 the full control effect; potency means the concentration at half of the fitted maximal effect.
SMILES,HCV inhibitor,Vaccinia Venus,Vaccinia mCherry
C=C1NN(C)C(=O)N1c1ccc(OC)cc1,.,-14%,-19%
CCCCN(C)C(=O)c1sc(=O)n(CC(=O)c2ccccc2OC)c1C,.,6%,2%
Cc1ccccc1NC(=O)C1CCCN(S(=O)(=O)c2ccc3c(c2)C(C)(C)C(=O)N3C)C1 (stereo not drawn),1%,-7%,3%
CCN1CCN(c2ccc(NC(C)=O)cc2Cl)CC1,4%,.,.
CCCCn1c(SCc2ccc(C(=O)OC)o2)nc2cc(S(N)(=O)=O)ccc21,2.5µM*,-23%,-16%
Cc1sc2ncnc(N3CCOCC3)c2c1C,-17%,-7%,-15%
Oc1c(CN2CCOCC2)cc(CN2CCOCC2)c(O)c1O,11%,8%,-2%
Cc1ccc(-c2nc(C#N)c(NCC3CCCO3)o2)cc1 (stereo not drawn),-10%,-4%,-7%
COc1cc(C(=O)N(Cc2ccccc2)c2cccc(C)c2)ccc1OCC(=O)N1CCOCC1,.,-26%,-13%
Oc1cccc(Nc2cc(-c3ccccc3)ncn2)c1,.,-16%,-16%
Nc1nc(N)c2[nH]cnc2n1,6.3µM*,-23%,-19%
CC1Cc2nc(SCC(=O)c3ccccc3)n(Cc3ccccc3)c(=O)c2S1 (stereo not drawn),11µM*,-8%,-5%
Cc1ccc(S(=O)(=O)Nc2ccc3c(c2)C(=O)N([C@H](C)CO)C[C@H](C)[C@@H](CN(C)Cc2ccc(-c4ccccc4)cc2)O3)cc1,?,10µM*,?
COc1ccc(Cl)cc1N1C(=O)CN(Cc2cc(OC)c(OC)c(OC)c2)C1=S,16µM*,.,.
Nc1cc([N+](=O)[O-])cc2oc(-c3ccccc3)cc12,10µM*,.,.
COc1ccc(NC(=O)c2cc(-c3ccccc3O)no2)cc1,.,-8%,-2%
COc1ccc(C(CNC(=O)c2cc3ccccc3o2)N2CCCCC2)cc1 (stereo not drawn),16µM*,-5%,i
CC(=O)c1cc2c(cc1NC(=O)CN1Cc3ccccc3C1=O)OCO2,12%,.,.
CC(C)N=C(NS(=O)(=O)c1ccccc1)C(Cl)(Cl)Cl,?,11µM*,14µM*
Cc1ccc(-n2ncc3c(Nc4ccccc4C)ncnc32)cc1,.,-10%,-7%
Cc1ccccc1-c1cc(C(=O)Nc2sc(C(=O)OC(C)C)c(C)c2C#N)c2ccccc2n1,13µM*,.,.
Oc1cccc2ccc[n+](CC(O)Cn3c4ccccc4c4ccccc43)c12 (stereo not drawn),22µM*,?,-9%
O=C(Nc1ccc(N2CCCC2)c(Cl)c1)c1ccc2c(c1)OCCO2,?,-8%,-19%
O=C(Nc1ccc(Cl)c(Cl)c1)c1ccccc1,?,-24%,-7%
CS(=O)(=O)N1CCN(c2ccccc2NC(=O)c2ccc([N+](=O)[O-])o2)CC1,11µM*,-6%,-7%
SMILES,HCV inhibitor,Vaccinia Venus,Vaccinia mCherry
Cc1ccc(-c2nn(Cc3ccccc3)cc2C(=O)N2CCN(c3ccccn3)CC2)cc1,-14%,.,.
Cn1c(=O)c2c(nc(NCCCO)n2Cc2cccc(Br)c2)n(C)c1=O,-20%,.,.
COc1ccc(-c2n[nH]c(C)c2-c2cnn(-c3ccccc3)c2)c(O)c1,-22%,.,.
O=C(OCc1ccccc1)N1CCC2CC1c1cc(-c3ccccc3)ccc12 (stereo not drawn),-17%,3%,-27%
CCOc1ccccc1NC(=O)N1CCN(Cc2nc3ccc(C)cc3o2)CC1,.,-17%,?
Cc1cc(C)n(-c2nc(NCCCO)c3c4c(sc3n2)CCCC4)n1,7.1µM*,-29%,.
Cc1nnc(CN(C)C(=O)c2cc(COc3ccc(F)cc3Cl)on2)o1,17%,-3%,-6%
CCc1ccc(-c2cc(C)no2)cc1S(=O)(=O)NCc1ccc(OC)cc1,.,-24%,-26%
CCCOc1ccc(OC(=O)c2c(-c3ccccc3Cl)noc2C)cc1,.,-9%,-12%
Cc1ccc(C(=O)COC(=O)C(Cc2c[nH]c3ccccc23)NC(=O)c2ccc(C(C)(C)C)cc2)cc1 (stereo not drawn),.,-14%,-20%
CN(C)CCNC(=O)c1onc(CSc2ccc(F)c(F)c2)c1C(=O)NCCN(C)C,13µM*,-13%,i
Cc1ccc(C)c(N(C)C(=O)c2cc3c(=O)[nH]c4ccc(C)cc4c3s2)c1,8.9µM*,.,.
CS(=O)(=O)N1CCN(c2ccccc2NC(=O)c2ccc3c(c2)OCCO3)CC1,-22%,-12%,-6%
O=C(CCc1c[nH]c2ccccc12)NC(Cc1ccccc1)C(=O)O (stereo not drawn),14%,-20%,i

# Bioassay records deposited in PubChem BioAssay by National Center for Advancing Translational Sciences (NCATS).
